Reference: PubChem BioAssay (EPA / NIEHS)
Where “and” joins values, the source holds several entries; their conditions need not be identical. Equal values may be shown once. A structure can be active in one record and inactive in another. Calls of active or inactive are those of the source. The calls were made as follows: active = hit-call score of the fitted dose curve at least 0.9, where 1 is the maximum; inactive = score below 0.9.

Experiments:
[1] = biological target: Transcription factor E2F1 (Homo sapiens) (UniProt Q01094); experiment: ATG_E2F_CIS: Attagene CIS-FACTORIAL HepG2 Assay for human E2F Transcription Factor 1 (AID 2282935); conditions: HepG2 Attagene cis-reporter, E2F reporter RNA transcripts; actives raise or lower the signal
Method in brief: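 HepG2 cells transiently transfected with multiplexed cis-element reporter units, dosed for 24 h. Reporter mRNA measured by RT-PCR, 6-FAM primer-extension labeling, HpaI digestion and capillary electrophoresis; bidirectional fit versus DMSO baseline.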

[2] = ATG_E_Box_CIS: Attagene CIS-FACTORIAL HepG2 Assay for human Enhancer Box (E-box) (AID 2282936); conditions: HepG2 E-box cis-reporter transcription, actives raise or lower the signal
Method in brief: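 HepG2 cells transiently transfected with multiplexed cis-element reporter units sensing endogenous transcription factor activity; 24 h compound exposure. Reporter mRNA measured by RT-PCR, 6-FAM primer extension, HpaI digestion and capillary electrophoresis; bidirectional fit versus DMSO.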

[3] = ATG_M_61_CIS: Attagene CIS-FACTORIAL HepG2 Assay for M61 Transcription Factor (Internal Marker) (AID 2282937); conditions: HepG2 Attagene CIS-FACTORIAL M61 internal marker reporter; actives raise or lower the signal
Method in brief: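 HepG2 cells transiently transfected with cis-element-driven multiple reporter transcription units, dosed for 24 h. Reporter mRNA measured by RT-PCR, 6-FAM primer-extension labelling, HpaI digestion and capillary electrophoresis; bidirectional fit versus DMSO baseline.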

[4] = ATG_EGR_CIS: Attagene CIS-FACTORIAL HepG2 Assay for human Early Growth Response 1 (EGR1) (AID 2282938); conditions: HepG2 Attagene CIS-FACTORIAL EGR reporter mRNA; actives raise or lower the signal
Method in brief: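 HepG2 cells transiently transfected with cis-promoter-driven multiplexed reporter transcription units; reporter mRNA measured 24 h after compound dosing by RT-PCR, 6-FAM primer extension, HpaI digestion and capillary electrophoresis. Bidirectional fit versus DMSO baseline.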

[5] = ATG_M_19_CIS: Attagene CIS-FACTORIAL HepG2 Assay for M19 Transcription Factor (Internal Marker) (AID 2282939); conditions: HepG2 Attagene CIS-FACTORIAL M19 internal marker reporter; actives raise or lower the signal
Method in brief: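 Internal marker readout, fitted in both directions against DMSO, from HepG2 cells carrying transfected cis-element reporter constructs; RT-PCR and capillary electrophoresis of reporter mRNA after 24 h exposure.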

[6] = ATG_Ets_CIS: Attagene CIS-FACTORIAL HepG2 Assay for human Erythroblast Transformation Specific (ETS) (AID 2282941); conditions: HepG2 ETS cis-reporter transcription, actives raise or lower the signal
Method in brief: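 HepG2 cells transfected with multiple cis-regulated reporter units measuring endogenous ETS-driven transcription, 24 h after dosing. Reporter mRNA quantified by RT-PCR with capillary electrophoresis; bidirectional fit relative to DMSO.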

[7] = biological target: Hepatocyte nuclear factor 3-beta (Homo sapiens) (UniProt Q9Y261); experiment: ATG_FoxA2_CIS: Attagene CIS-FACTORIAL HepG2 Assay for human Forkhead box A2 (FOXA2) (AID 2282942); conditions: HepG2 cis-reporter transcription factor activity, 24 h; actives raise or lower the signal
Method in brief: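 HepG2 cells transiently transfected with multiple cis-regulated reporter transcription units, dosed for 24 h. Reporter mRNA measured by RT-PCR, 6-FAM labelling, HpaI digestion and capillary electrophoresis; bidirectional fitting against DMSO baseline.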

[8] = ATG_FoxO_CIS: Attagene CIS-FACTORIAL HepG2 Assay for human Forkhead box O (FoxO) (AID 2282943); conditions: HepG2 Attagene cis-reporter, FoxO element, mRNA; actives raise or lower the signal
Method in brief: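 HepG2 cells transiently transfected with cis-promoter-driven multiple reporter transcription units; 24 h after chemical dosing, reporter mRNA quantified by RT-PCR, fluorescent primer extension, HpaI digestion and capillary electrophoresis. Bidirectional fitting versus DMSO baseline.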

[9] = ATG_GATA_CIS: Attagene CIS-FACTORIAL HepG2 Assay for human GATA Binding Protein (AID 2282944); conditions: HepG2 GATA cis-element reporter, Attagene multiplex mRNA; actives raise or lower the signal
Method in brief: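 Reporter transcripts from a GATA cis-regulated unit, among multiplexed reporters in transfected HepG2 cells, were measured by RT-PCR with capillary electrophoresis after 24 h dosing. Induction or loss scored relative to DMSO.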

[10] = ATG_GLI_CIS: Attagene CIS-FACTORIAL HepG2 Assay for human Zinc Finger Protein GLI1 (AID 2282945); conditions: HepG2, Attagene cis-factorial reporter mRNA, GLI element; actives raise or lower the signal
Method in brief: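 HepG2 cells transiently transfected with cis-promoter multiplexed reporter units report endogenous transcription factor activity. After 24 h chemical exposure, reporter mRNA was quantified by RT-PCR, 6-FAM labelling, HpaI digestion and capillary electrophoresis, with bidirectional fitting against DMSO.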

[11] = biological target: Bile acid receptor (Homo sapiens) (UniProt Q96RI1); experiment: ATG_IR1_CIS: Attagene CIS-FACTORIAL HepG2 Assay for human Nuclear Receptor Subfamily 1 Group H Member 4 (NR1H4), IR1 submotif (AID 2282946); conditions: IR1 reporter transcription, actives raise or lower the signal
Method in brief: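 Transient MRTU transfection, HepG2; 24 h dosing; RNA → RT-PCR → 6-FAM primer extension → HpaI digest → capillary electrophoresis fluorescence. Gain/loss of signal fitted relative to DMSO.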

[12] = ATG_GRE_CIS: Attagene CIS-FACTORIAL HepG2 Assay for human Glucocorticoid Response Elements (GRE) (AID 2282947); conditions: HepG2 GRE cis-reporter, Attagene multiplex mRNA; actives raise or lower the signal
Method in brief: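 HepG2 cells transiently transfected with multiple cis-promoter reporter units measure endogenous TF activity; 24 h compound exposure. Reporter mRNA quantified by RT-PCR, FAM labelling, HpaI digestion and capillary electrophoresis; bidirectional fit vs DMSO baseline.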

[13] = ATG_ISRE_CIS: Attagene CIS-FACTORIAL HepG2 Assay for human Interferon Regulatory Factor 1 (IRF1) binding to an Interferon-Stimulated Response Element (ISRE) (AID 2282948); conditions: HepG2 ISRE cis-reporter (Attagene), mRNA transcription readout; actives raise or lower the signal
Method in brief: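 Transiently transfected HepG2 cells carrying cis-element reporter units, dosed 24 hours. Reporter mRNA quantified by RT-PCR, fluorescent primer extension, HpaI digestion and capillary electrophoresis. Bidirectional fitting relative to DMSO.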

[14] = ATG_M_32_CIS: Attagene CIS-FACTORIAL HepG2 Assay for M32 Transcription Factor (Internal Marker) (AID 2282949); conditions: HepG2 Attagene cis-factorial M32 reporter, mRNA; actives raise or lower the signal;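 also: background control marker of the multiplexed CIS panel rather than a real target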
Method in brief: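 Internal background marker read-out: RT-PCR/capillary electrophoresis fluorescence of reporter transcripts from transiently transfected HepG2 cells after 24 h chemical exposure. Activity fitted bidirectionally relative to DMSO negative control.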

[15] = ATG_M_06_CIS: Attagene CIS-FACTORIAL HepG2 Assay for M06 Transcription Factor (Internal Marker) (AID 2282950); conditions: HepG2 Attagene CIS-FACTORIAL M06 internal marker reporter; actives raise or lower the signal
Method in brief: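 Serves as a background control readout. Transfected HepG2 exposed to compounds for 24 h, then reporter transcripts quantified by fluorescent RT-PCR and capillary electrophoresis. Both directions fitted against DMSO baseline.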

[16] = biological target: Hypoxia-inducible factor 1-alpha (Homo sapiens) (UniProt Q16665); experiment: ATG_HIF1a_CIS: Attagene CIS-FACTORIAL HepG2 Assay for human Hypoxia Inducible Factor 1 (HIF1A) (AID 2282951); conditions: HepG2 Attagene cis-factorial HIF1a reporter transcription; actives raise or lower the signal
Method in brief: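 HepG2 cells transiently transfected with multiplexed cis-promoter reporter units; reporter mRNA read 24 h after dosing by RT-PCR, 6-FAM primer-extension labelling, HpaI digestion and capillary electrophoresis. Bidirectional fit versus DMSO baseline.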

[17] = biological target: Hepatocyte nuclear factor 6 (Homo sapiens) (UniProt Q9UBC0); experiment: ATG_HNF6_CIS: Attagene CIS-FACTORIAL HepG2 Assay for human Hepatocyte Nuclear Factor 6 (HNF6) (AID 2282952); conditions: HepG2 Attagene cis-factorial HNF6 reporter transcription; actives raise or lower the signal
Method in brief: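 Cells are HepG2 carrying transiently transfected cis-promoter reporter units. Treatment lasts 24 h, after which reporter transcripts are reverse-transcribed, amplified, FAM-labelled and sized by capillary electrophoresis. DMSO serves as baseline.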

[18] = biological target: Heat shock factor protein 1 (Homo sapiens) (UniProt Q00613); experiment: ATG_HSE_CIS: Attagene CIS-FACTORIAL HepG2 Assay for human Heat Shock Transcription Factor 1 (HSE) (AID 2282953); conditions: HepG2 HSE cis-reporter, Attagene RNA transcription; actives raise or lower the signal
Method in brief: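 Endogenous transcription factor activity in transiently transfected HepG2, read as reporter mRNA by RT-PCR with fluorescent capillary electrophoresis after 24 h. Gain or loss of signal fitted versus DMSO baseline.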

[19] = ATG_MRE_CIS: Attagene CIS-FACTORIAL HepG2 Assay for human Metal Responsive Element (MRE) (AID 2282954); conditions: HepG2 MRE cis-reporter transcription, Attagene multiplex; actives raise or lower the signal
Method in brief: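 HepG2 cells transiently transfected with multiple cis-element reporter units measure endogenous MTF1-driven transcription. After 24 h compound exposure, reporter mRNA is quantified by RT-PCR with 6-FAM labelling, HpaI digestion and capillary electrophoresis; bidirectional fits versus DMSO.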

[20] = ATG_ERE_CIS: Attagene CIS-FACTORIAL HepG2 Assay for Estrogen Response Element (ERE) (AID 2282940); conditions: HepG2 ERE cis-reporter, Attagene RNA transcript; actives raise or lower the signal
Method in brief: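 After 24 h compound treatment, RNA from transfected HepG2 cells was reverse-transcribed, reporter cDNA PCR-amplified, FAM-labelled, HpaI-cut and resolved by capillary electrophoresis. ERE-driven cis reporter transcripts reflect endogenous factors; gain or loss scored against DMSO.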

Bile acid receptor (Homo sapiens), sequence (Q96RI1 whole entry, looked up): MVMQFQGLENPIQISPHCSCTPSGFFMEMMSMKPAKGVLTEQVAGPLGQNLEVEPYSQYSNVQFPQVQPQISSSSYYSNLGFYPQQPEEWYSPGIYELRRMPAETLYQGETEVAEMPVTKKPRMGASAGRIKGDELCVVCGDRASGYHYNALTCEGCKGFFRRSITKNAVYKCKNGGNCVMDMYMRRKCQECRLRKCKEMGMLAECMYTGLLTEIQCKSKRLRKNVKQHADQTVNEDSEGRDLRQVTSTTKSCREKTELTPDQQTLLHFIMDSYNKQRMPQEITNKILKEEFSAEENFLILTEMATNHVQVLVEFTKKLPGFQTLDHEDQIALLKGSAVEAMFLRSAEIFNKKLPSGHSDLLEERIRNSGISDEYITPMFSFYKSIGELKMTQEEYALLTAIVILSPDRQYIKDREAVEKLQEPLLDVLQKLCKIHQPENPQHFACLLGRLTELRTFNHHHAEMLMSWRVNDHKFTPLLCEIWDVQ
Heat shock factor protein 1 (Homo sapiens), sequence (Q00613 whole entry, looked up): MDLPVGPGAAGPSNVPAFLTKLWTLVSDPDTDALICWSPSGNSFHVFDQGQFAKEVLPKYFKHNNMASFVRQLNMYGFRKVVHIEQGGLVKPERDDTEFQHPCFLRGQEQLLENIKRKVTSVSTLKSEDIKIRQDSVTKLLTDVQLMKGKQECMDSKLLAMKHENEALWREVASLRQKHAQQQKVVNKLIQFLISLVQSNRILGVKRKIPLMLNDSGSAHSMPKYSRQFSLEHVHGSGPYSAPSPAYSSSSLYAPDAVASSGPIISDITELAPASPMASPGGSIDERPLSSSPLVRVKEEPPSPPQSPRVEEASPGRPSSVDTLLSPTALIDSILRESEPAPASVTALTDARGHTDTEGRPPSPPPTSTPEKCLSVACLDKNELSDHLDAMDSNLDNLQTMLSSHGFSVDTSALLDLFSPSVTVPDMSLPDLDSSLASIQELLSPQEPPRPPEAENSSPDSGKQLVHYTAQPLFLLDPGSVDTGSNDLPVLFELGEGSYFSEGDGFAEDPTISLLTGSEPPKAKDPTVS
Transcription factor E2F1 (Homo sapiens), sequence (Q01094 whole entry, looked up): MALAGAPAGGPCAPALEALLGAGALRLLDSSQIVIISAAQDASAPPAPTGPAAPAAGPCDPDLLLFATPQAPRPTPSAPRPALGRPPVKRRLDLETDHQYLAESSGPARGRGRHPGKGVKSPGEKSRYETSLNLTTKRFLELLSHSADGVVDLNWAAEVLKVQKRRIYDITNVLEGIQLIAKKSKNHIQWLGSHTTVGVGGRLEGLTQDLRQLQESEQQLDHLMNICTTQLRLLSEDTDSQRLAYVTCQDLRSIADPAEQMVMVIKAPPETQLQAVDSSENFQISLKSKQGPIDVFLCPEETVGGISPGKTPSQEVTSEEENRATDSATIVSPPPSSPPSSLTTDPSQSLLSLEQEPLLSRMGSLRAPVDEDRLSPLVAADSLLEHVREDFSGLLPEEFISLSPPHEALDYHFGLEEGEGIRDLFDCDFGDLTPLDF
Hepatocyte nuclear factor 3-beta (Homo sapiens), sequence (Q9Y261 whole entry, looked up): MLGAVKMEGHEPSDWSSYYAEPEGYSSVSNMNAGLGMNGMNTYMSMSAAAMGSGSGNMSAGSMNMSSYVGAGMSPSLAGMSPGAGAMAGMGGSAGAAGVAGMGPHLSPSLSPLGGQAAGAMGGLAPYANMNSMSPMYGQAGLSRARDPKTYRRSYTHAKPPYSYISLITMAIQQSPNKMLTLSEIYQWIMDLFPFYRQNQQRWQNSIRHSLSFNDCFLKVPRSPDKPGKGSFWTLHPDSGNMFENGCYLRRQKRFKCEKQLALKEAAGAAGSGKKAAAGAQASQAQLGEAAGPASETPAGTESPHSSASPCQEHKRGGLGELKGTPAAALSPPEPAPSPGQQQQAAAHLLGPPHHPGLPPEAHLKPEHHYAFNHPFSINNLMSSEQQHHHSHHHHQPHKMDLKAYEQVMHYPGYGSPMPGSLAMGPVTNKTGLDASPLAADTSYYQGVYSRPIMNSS
Hepatocyte nuclear factor 6 (Homo sapiens), sequence (Q9UBC0 whole entry, looked up): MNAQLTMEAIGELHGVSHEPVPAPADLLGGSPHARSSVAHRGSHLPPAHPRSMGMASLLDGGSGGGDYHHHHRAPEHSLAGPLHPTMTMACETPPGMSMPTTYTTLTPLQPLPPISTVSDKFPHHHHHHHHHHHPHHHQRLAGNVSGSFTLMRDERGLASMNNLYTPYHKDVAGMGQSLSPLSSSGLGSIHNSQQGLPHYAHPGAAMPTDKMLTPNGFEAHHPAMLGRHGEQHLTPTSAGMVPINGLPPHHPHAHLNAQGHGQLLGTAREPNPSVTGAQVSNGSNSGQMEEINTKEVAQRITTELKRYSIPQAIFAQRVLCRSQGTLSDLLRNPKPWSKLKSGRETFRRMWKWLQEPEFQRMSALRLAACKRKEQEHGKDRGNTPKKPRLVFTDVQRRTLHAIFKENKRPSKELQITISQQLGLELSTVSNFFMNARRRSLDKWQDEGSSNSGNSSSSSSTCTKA
Hypoxia-inducible factor 1-alpha (Homo sapiens), sequence (Q16665 whole entry, looked up): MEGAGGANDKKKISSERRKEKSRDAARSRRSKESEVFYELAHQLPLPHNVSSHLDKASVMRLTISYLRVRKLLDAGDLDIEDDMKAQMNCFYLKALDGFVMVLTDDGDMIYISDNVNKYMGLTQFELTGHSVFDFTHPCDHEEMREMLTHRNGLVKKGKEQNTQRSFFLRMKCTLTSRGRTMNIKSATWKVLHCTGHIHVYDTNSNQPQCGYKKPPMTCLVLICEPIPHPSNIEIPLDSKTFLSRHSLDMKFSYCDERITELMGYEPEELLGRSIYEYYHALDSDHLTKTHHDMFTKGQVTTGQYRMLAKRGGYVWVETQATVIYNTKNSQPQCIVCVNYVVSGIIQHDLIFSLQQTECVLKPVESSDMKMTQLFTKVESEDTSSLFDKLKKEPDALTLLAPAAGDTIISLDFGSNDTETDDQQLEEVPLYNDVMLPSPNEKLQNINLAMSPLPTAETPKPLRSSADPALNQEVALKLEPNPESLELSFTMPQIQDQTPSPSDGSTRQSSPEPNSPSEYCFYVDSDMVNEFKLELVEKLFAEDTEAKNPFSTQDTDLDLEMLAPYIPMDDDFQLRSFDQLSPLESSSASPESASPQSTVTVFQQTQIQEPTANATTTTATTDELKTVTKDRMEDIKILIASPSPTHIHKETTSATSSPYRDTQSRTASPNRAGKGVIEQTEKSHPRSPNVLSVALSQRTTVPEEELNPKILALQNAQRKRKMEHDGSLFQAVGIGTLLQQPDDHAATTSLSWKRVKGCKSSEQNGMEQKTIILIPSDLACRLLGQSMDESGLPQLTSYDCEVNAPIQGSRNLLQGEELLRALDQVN

Structure (SMILES): CCOC(=O)C(C)Oc1ccc(Oc2nc3ccc(Cl)cc3o2)cc1 (stereo unspecified)
- outcome [1]: inactive
- outcome [2]: inactive
- outcome [3]: inactive
- outcome [4]: inactive
- outcome [5]: inactive
- outcome [6]: inactive
- outcome [7]: inactive
- outcome [8]: inactive
- outcome [9]: inactive
- outcome [10]: inactive
- outcome [11]: inactive
- outcome [12]: inactive
- outcome [13]: inactive
- outcome [14]: inactive
- outcome [15]: inactive
- outcome [16]: inactive
- outcome [17]: inactive
- outcome [18]: inactive
- outcome [19]: inactive

Structure (SMILES): CCCN(CCC)C(=O)SCC
- outcome [1]: inactive
- outcome [2]: inactive
- outcome [3]: inactive
- outcome [4]: inactive
- outcome [5]: inactive
- outcome [20]: inactive
- outcome [6]: inactive
- outcome [7]: inactive
- outcome [8]: inactive
- outcome [9]: inactive
- outcome [10]: inactive
- outcome [12]: inactive
- outcome [13]: inactive
- outcome [15]: inactive
- outcome [17]: inactive
- outcome [18]: inactive
- outcome [19]: inactive

Structure (SMILES): Oc1ccc(C(c2ccc(O)cc2)C(Cl)(Cl)Cl)cc1
- outcome [1]: inactive
- outcome [2]: inactive
- outcome [3]: inactive
- outcome [4]: inactive
- outcome [5]: inactive
- outcome [6]: inactive
- outcome [7]: inactive
- outcome [8]: inactive
- outcome [9]: inactive
- outcome [10]: inactive
- outcome [11]: inactive
- outcome [12]: inactive
- outcome [13]: inactive
- outcome [15]: inactive
- outcome [17]: inactive
- outcome [18]: inactive
- outcome [19]: inactive

Structure (SMILES): C[C@]12C[C@H](O)[C@H]3[C@@H](CCC4=CC(=O)CC[C@@]43C)[C@@H]1CC[C@@H]2C(=O)CO
- outcome [1]: inactive
- outcome [2]: inactive
- outcome [3]: inactive
- outcome [4]: inactive
- outcome [5]: inactive
- outcome [6]: inactive
- outcome [7]: inactive
- outcome [8]: inactive
- outcome [9]: inactive
- outcome [10]: inactive
- outcome [11]: inactive
- AC50 [12]: 26.6 µM (active)
- outcome [12]: inactive
- outcome [13]: inactive
- outcome [14]: inactive
- outcome [15]: inactive
- outcome [17]: inactive
- outcome [18]: inactive

Structure (SMILES): C#C[C@]1(O)CC[C@H]2[C@@H]3CCC4=CC(=O)CC[C@@H]4[C@H]3CC[C@@]21CC
- outcome [1]: inactive
- outcome [2]: inactive
- outcome [3]: inactive
- outcome [4]: inactive
- outcome [5]: inactive
- outcome [6]: inactive
- outcome [7]: inactive
- outcome [8]: inactive
- outcome [9]: inactive
- outcome [10]: inactive
- outcome [12]: inactive
- outcome [13]: inactive
- outcome [15]: inactive
- outcome [17]: inactive

Structure (SMILES): N[C@@H](Cc1cc(I)c(Oc2ccc(O)c(I)c2)c(I)c1)C(=O)O
- outcome [1]: inactive
- outcome [2]: inactive
- outcome [3]: inactive
- outcome [4]: inactive
- outcome [5]: inactive
- outcome [6]: inactive
- AC50 [7]: 1.32 µM (active)
- outcome [7]: inactive
- outcome [8]: inactive
- outcome [9]: inactive
- outcome [10]: inactive
- outcome [12]: inactive
- outcome [13]: inactive
- outcome [14]: inactive
- outcome [15]: inactive
- AC50 [16]: 16.3 µM (active) and 19.5 µM (active) and 1.93 µM (active)
- outcome [16]: inactive
- outcome [17]: inactive
- AC50 [18]: 107 µM (active) and 160 µM (active)
- outcome [18]: inactive

Structure (SMILES): COCCO
- outcome [1]: inactive
- outcome [2]: inactive
- outcome [3]: inactive
- outcome [4]: inactive
- outcome [5]: inactive
- outcome [20]: inactive
- outcome [6]: inactive
- outcome [7]: inactive
- outcome [8]: inactive
- outcome [9]: inactive
- outcome [10]: inactive
- outcome [12]: inactive
- outcome [13]: inactive
- outcome [15]: inactive
- outcome [17]: inactive
- outcome [18]: inactive
